# In PubChem BioAssay AID1159580 (chemical genetic matrix, 2015):
# Several values for one entry are separate records, joined by “and”; a condition that tells them apart may be missing. Identical values can stand only once. Among all 5,500 compounds or so, about 2,000 (36%) were called active. Another 18% or so got no clear call; they are omitted. The list shows a part of the results. Values without a mark were called inactive. Cut-off read from the data, not from the text of the source: active = normalized growth mostly below about 0.91 (no sharp cut-off); inconclusive = no clear call, values can overlap the other calls; inactive = mostly above about 0.92.
# Assay: chemical genetic growth profiling, strain panel (AID 1159580);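 note: tested at 20 µM; growth read once vehicle control cultures reached saturation at 30 °C; 1 = growth at the plate median or of vehicle wells; lower values mean less growth of the strain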
# Conditions: growth OD
smiles,measurement,setting,value
O=c1c(O)c(-c2cc(O)c(O)c(O)c2)oc2cc(O)cc(O)c12,normalized growth,"S. cerevisiae deletion strains, locus YAL040C, strain CLN3, hits give low values",1.07
same,normalized growth,"S. cerevisiae deletion strains, locus YBR021W, strain FUR4, hits give low values",1.01
same,normalized growth,"S. cerevisiae deletion strains, locus YBR229C, strain ROT2, hits give low values",1
same,normalized growth,"S. cerevisiae deletion strains, locus YCL029C, strain bik1, hits give low values",1.02
same,normalized growth,"S. cerevisiae deletion strains, locus YCL061C, strain MRC1 (second series), hits give low values",0.985
same,normalized growth,"S. cerevisiae deletion strains, locus YDL035C, strain GPR1, hits give low values",0.972
same,normalized growth,"S. cerevisiae deletion strains, locus YDL074C, strain BRE1, hits give low values",1.01
same,normalized growth,"S. cerevisiae deletion strains, locus YDL101C, strain DUN1, hits give low values",1.03
same,normalized growth,"S. cerevisiae deletion strains, locus YDL185W, strain tfp1, hits give low values",1.02
same,normalized growth,"S. cerevisiae deletion strains, locus YDL192W, strain arf1, hits give low values",1.02
same,normalized growth,"S. cerevisiae deletion strains, locus YDR101C, strain arx1, hits give low values",1
same,normalized growth,"S. cerevisiae deletion strains, locus YDR150W, strain NUM1, hits give low values",1.02
same,normalized growth,"S. cerevisiae deletion strains, locus YDR162C, strain NBP2, hits give low values",0.963
same,normalized growth,"S. cerevisiae deletion strains, locus YDR318W, strain mcm21, hits give low values",1.01
same,normalized growth,"S. cerevisiae deletion strains, locus YDR363W, strain ESC2, hits give low values",1.03
same,normalized growth,"S. cerevisiae deletion strains, locus YDR388W, hits give low values",1.02
same,normalized growth,"S. cerevisiae deletion strains, locus YDR502C, strain sam2, hits give low values",1
same,normalized growth,"S. cerevisiae deletion strains, locus YEL061C, strain CIN8, hits give low values",1
same,normalized growth,"S. cerevisiae deletion strains, locus YER002W, strain NOP16, hits give low values",1
same,normalized growth,"S. cerevisiae deletion strains, locus YER110C, hits give low values",1.03
same,normalized growth,"S. cerevisiae deletion strains, locus YER155C, strain BEM2, hits give low values",0.999
same,normalized growth,"S. cerevisiae deletion strains, locus YER167W, strain BCK2, hits give low values",0.997
same,normalized growth,"S. cerevisiae deletion strains, locus YGL078C, strain dbp3, hits give low values",1
same,normalized growth,"S. cerevisiae deletion strains, locus YGL086W, strain mad1, hits give low values",1
same,normalized growth,"S. cerevisiae deletion strains, locus YGL248W, strain PDE1, hits give low values",1.03
same,normalized growth,"S. cerevisiae deletion strains, locus YGR078C, strain PAC10, hits give low values",0.959
same,normalized growth,"S. cerevisiae deletion strains, locus YGR135W, strain pre9, hits give low values",0.998
same,normalized growth,"S. cerevisiae deletion strains, locus YGR229C, strain SMI1, hits give low values",0.416 (active)
same,normalized growth,"S. cerevisiae deletion strains, locus YGR252W, strain gcn5, hits give low values",1
same,normalized growth,"S. cerevisiae deletion strains, locus YHR030C, strain SLT2, hits give low values",1.01
same,normalized growth,"S. cerevisiae deletion strains, locus YHR079C, strain IRE1 (second series), hits give low values",1.01
same,normalized growth,"S. cerevisiae deletion strains, locus YHR094C, strain hxt1, hits give low values",1.03
same,normalized growth,"S. cerevisiae deletion strains, locus YHR129C, strain ARP1, hits give low values",1.02
same,normalized growth,"S. cerevisiae deletion strains, locus YHR200W, strain rpn10, hits give low values",1.02
same,normalized growth,"S. cerevisiae deletion strains, locus YIL066C, strain RNR3, hits give low values",0.976
same,normalized growth,"S. cerevisiae deletion strains, locus YIL073C, strain SPO22, hits give low values",1.03
same,normalized growth,"S. cerevisiae deletion strains, locus YIL125W, strain kgd1, hits give low values",1.02
same,normalized growth,"S. cerevisiae deletion strains, locus YIR030C, strain dcg1, hits give low values",1
same,normalized growth,"S. cerevisiae deletion strains, locus YJL095W, strain BCK1, hits give low values",1.05
same,normalized growth,"S. cerevisiae deletion strains, locus YJL134W, strain LCB3, hits give low values",1
same,normalized growth,"S. cerevisiae deletion strains, locus YJL168C, strain set2, hits give low values",1.01
same,normalized growth,"S. cerevisiae deletion strains, locus YJL187C, strain SWE1 (second series), hits give low values",1.05
same,normalized growth,"S. cerevisiae deletion strains, locus YJR043C, strain POL32, hits give low values",0.965
same,normalized growth,"S. cerevisiae deletion strains, locus YJR075W, strain HOC1, hits give low values",0.993
same,normalized growth,"S. cerevisiae deletion strains, locus YKL009W, strain mrt4, hits give low values",0.996
same,normalized growth,"S. cerevisiae deletion strains, locus YKL068W, hits give low values",1.01
same,normalized growth,"S. cerevisiae deletion strains, locus YKL085W, strain MDH1 (second series), hits give low values",1
same,normalized growth,"S. cerevisiae deletion strains, locus YKL085W, strain MDH1, hits give low values",1
same,normalized growth,"S. cerevisiae deletion strains, locus YKL190W, strain CNB1, hits give low values",1.01
same,normalized growth,"S. cerevisiae deletion strains, locus YKR001C, strain vps1, hits give low values",1.01
same,normalized growth,"S. cerevisiae deletion strains, locus YLR039C, strain RIC1, hits give low values",1
same,normalized growth,"S. cerevisiae deletion strains, locus YLR058C, strain SHM2, hits give low values",1.01
same,normalized growth,"S. cerevisiae deletion strains, locus YLR102C, strain apc9, hits give low values",1.02
same,normalized growth,"S. cerevisiae deletion strains, locus YLR262C, strain YPT6, hits give low values",0.997
same,normalized growth,"S. cerevisiae deletion strains, locus YLR268W, strain sec22, hits give low values",1.03
same,normalized growth,"S. cerevisiae deletion strains, locus YLR330W, strain CHS5, hits give low values",1.01
same,normalized growth,"S. cerevisiae deletion strains, locus YLR342W, strain FKS1 (second series), hits give low values",1.04
same,normalized growth,"S. cerevisiae deletion strains, locus YLR371W, strain rom2, hits give low values",1.01
same,normalized growth,"S. cerevisiae deletion strains, locus YLR418C, strain cdc73, hits give low values",0.981
same,normalized growth,"S. cerevisiae deletion strains, locus YML016C, strain PPZ1, hits give low values",1
same,normalized growth,"S. cerevisiae deletion strains, locus YML032C, strain rad52, hits give low values",1
same,normalized growth,"S. cerevisiae deletion strains, locus YML124C, strain tub3, hits give low values",1.01
same,normalized growth,"S. cerevisiae deletion strains, locus YMR078C, strain ctf18, hits give low values",1.01
same,normalized growth,"S. cerevisiae deletion strains, locus YMR223W, strain ubp8, hits give low values",1
same,normalized growth,"S. cerevisiae deletion strains, locus YMR263W, strain SAP30, hits give low values",1.05
same,normalized growth,"S. cerevisiae deletion strains, locus YMR307W, strain GAS1, hits give low values",0.969 and 0.876
same,normalized growth,"S. cerevisiae deletion strains, locus YNL067W, strain RPL9B, hits give low values",1.06
same,normalized growth,"S. cerevisiae deletion strains, locus YNL175C, strain NOP13, hits give low values",0.999
same,normalized growth,"S. cerevisiae deletion strains, locus YNL197C, strain WHI3, hits give low values",0.997
same,normalized growth,"S. cerevisiae deletion strains, locus YNL224C, strain SQS1, hits give low values",0.967
same,normalized growth,"S. cerevisiae deletion strains, locus YNL233W, strain BNI4, hits give low values",1.05
same,normalized growth,"S. cerevisiae deletion strains, locus YNL250W, strain rad50, hits give low values",1.02
same,normalized growth,"S. cerevisiae deletion strains, locus YNL271C, strain bni1, hits give low values",1.01
same,normalized growth,"S. cerevisiae deletion strains, locus YNL298W, strain CLA4, hits give low values",1.02
same,normalized growth,"S. cerevisiae deletion strains, locus YNL307C, strain MCK1, hits give low values",1.02
same,normalized growth,"S. cerevisiae deletion strains, locus YNL322C, strain KRE1, hits give low values",0.898 (active)
same,normalized growth,"S. cerevisiae deletion strains, locus YNR052C, strain pop2, hits give low values",1
same,normalized growth,"S. cerevisiae deletion strains, locus YOL006C, strain TOP1, hits give low values",1.08
same,normalized growth,"S. cerevisiae deletion strains, locus YOL012C, strain htz1",0.839
same,normalized growth,"S. cerevisiae deletion strains, locus YOL147C, strain pex11, hits give low values",1.02
same,normalized growth,"S. cerevisiae deletion strains, locus YOR061W, strain CKA2, hits give low values",0.99
same,normalized growth,"S. cerevisiae deletion strains, locus YOR069W, strain VPS5, hits give low values",1.01
same,normalized growth,"S. cerevisiae deletion strains, locus YOR083W, strain WHI5 (second series), hits give low values",0.957
same,normalized growth,"S. cerevisiae deletion strains, locus YOR136W, strain idh2, hits give low values",1.03
same,normalized growth,"S. cerevisiae deletion strains, locus YOR144C, strain elg1, hits give low values",1.01
same,normalized growth,"S. cerevisiae deletion strains, locus YOR184W, strain ser1, hits give low values",1
same,normalized growth,"S. cerevisiae deletion strains, locus YOR316C, strain cot1, hits give low values",1.02
same,normalized growth,"S. cerevisiae deletion strains, locus YPL055C, strain LGE1, hits give low values",1.01
same,normalized growth,"S. cerevisiae deletion strains, locus YPL241C, strain CIN2, hits give low values",0.995
same,normalized growth,"S. cerevisiae deletion strains, locus YPR119W, strain clb2, hits give low values",1.01
same,normalized growth,"S. cerevisiae deletion strains, locus YPR141C, strain kar3, hits give low values",1.01
same,normalized growth,"S. cerevisiae deletion strains, locus YPR163C, strain tif3, hits give low values",1.01
same,normalized growth,"S. cerevisiae deletion strains, locus YPR167C, strain met16, hits give low values",1.01
same,normalized growth,"S. cerevisiae deletion strains, strain wtn01, hits give low values",1.02
same,normalized growth,"S. cerevisiae strains, strain wild type, hits give low values",1.01
